Measured values from PubChem BioAssay (Tox21).
Inconclusive results are not listed. Unmarked numbers belong to inactive results. Calls of active or inactive are those of the source. Unless noted, the call rests on the fitted dose curve; in most records, active means well fitted cell-killing curve with a large enough effect in the repeat runs; inconclusive means weak or mixed curves, or effect the other way; inactive means flat fitted curve, though single readings scatter.

Tested on: not listed separately
Assay: qHTS assay to identify small molecule that activate the aryl hydrocarbon receptor (AhR) signaling pathway - cell viability counter screen (AID 743086);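 further: HepG2 liver cells carrying the AhR DRE luciferase reporter; nearly all actives have a fitted effect of over 45% in size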
Conditions: HepG2-AhR-luc viability, CellTiter-Fluor, 24 h; series mostly up to 70.3 µM; viability change, negative = cytotoxic: at the top concentration
Summary of the method: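 HepG2-AhR-luc (HG2L7.5c1) cells, 4000/well, treated 24 h at 37 C with compound; viability measured as CellTiter-Fluor fluorescence after 30 min in the same wells as the luciferase read.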
On the % scale 0 is the no-effect control and ±100 the full control effect.

Row | Structure (SMILES) | viability change, negative = cytotoxic | Potency
1 | CC1=CC(C)C(C=O)C(C)C1 (stereo not drawn) | 13.8% | –
2 | Cc1cc(C)c(NC(=O)CN(CC(=O)O)CC(=O)O)c(C)c1Br | 11.6% | –
3 | OC/C=C/c1ccccc1 | – | inactive
4 | C#CC(O)C(CC)CCCC (stereo not drawn) | -2.16% | –
5 | C=C(C)C(=O)OCCCCCCCCCCCCCCCCCC | 4.42% [at 32.5 µM] | –
6 | C=CCOc1nc(OCC=C)nc(OCC=C)n1 | 2.7% | –
7 | CCCCCN(CCCCC)C(=O)C(CCC(=O)O)NC(=O)c1ccc(Cl)c(Cl)c1 (stereo not drawn) | 11.1% | –
8 | NS(=O)(=O)c1cc2c(cc1C(F)(F)F)NC(Cc1ccccc1)NS2(=O)=O (stereo not drawn) | 7.77% [at 32.5 µM] | –
9 | CC(C=O)Cc1ccc(C(C)C)cc1 (stereo not drawn) | -1.37% | –
10 | O=C(O)/C=C/c1ccc(/C=C/C(=O)O)cc1 | 0.705% | –
11 | CCCOCC(C)OCC(C)O (stereo not drawn) | -0.817% [at 95 µM] | –
12 | OC[C@H]1O[C@@H]2O[C@H]3[C@H](O)[C@@H](O)[C@@H](O[C@H]4[C@H](O)[C@@H](O)[C@@H](O[C@H]5[C@H](O)[C@@H](O)[C@@H](O[C@H]6[C@H](O)[C@@H](O)[C@@H](O[C@H]7[C@H](O)[C@@H](O)[C@@H](O[C@H]8[C@H](O)[C@@H](O)[C@@H](O[C@H]9[C@H](O)[C@@H](O)[C@@H](O[C@H]1[C@H](O)[C@H]2O)O[C@@H]9CO)O[C@@H]8CO)O[C@@H]7CO)O[C@@H]6CO)O[C@@H]5CO)O[C@@H]4CO)O[C@@H]3CO | 1.27% [at 32.5 µM] | –
13 | CSc1ccc(C=O)cc1 | -0.973% | –
14 | CCCc1ccccc1O | -0.897% | –
15 | CCOC(=O)Cn1c(=O)sc2cccc(Cl)c21 | -12.7% | –
16 | COC(=O)CCCC(=O)O | 0.355% | –

Row | Structure (SMILES) | viability change, negative = cytotoxic | Potency
17 | C/C=C1\C(=O)C[C@H]2[C@@H]3CCC4=CC(=O)CC[C@]4(C)[C@H]3CC[C@]12C | -6.67% | –
18 | FC(F)(F)C(F)(F)C(F)(F)C(F)(F)C(F)(F)C(F)(F)C(F)(F)C(F)(F)C(F)(F)C(F)(F)F | 24.8% [at 8.47 µM] | –
19 | C=CC(=O)OCCCCCC | 15.3% | –
20 | COc1cc(CCC(C)=O)ccc1O | -3.52% | –
21 | CCn1cc(C(=O)O)c(=O)c2cc(F)c(N3CCN(C)CC3)cc21 | -6.44% | –
22 | O=S(=O)(O)c1ccccc1O | -0.479% | –
23 | C#CC(O)CCCCC (stereo not drawn) | -4.4% [at 95 µM] | –
24 | C=CC(=O)N1CCOCC1 | -3.08% | –
25 | OCC(O)[C@@H](O)[C@H](O)[C@H](O)CO[C@H]1O[C@H](CO)[C@@H](O)[C@H](O)[C@H]1O (stereo partly drawn) | -6.55% | –
26 | CCCCCCCCC=O | 5.36% | –
27 | CC(CCO)CCCC(C)(C)O (stereo not drawn) | -18.8% | –
28 | C[C@H]1O[C@@H](n2cc(F)c(=O)[nH]c2=O)[C@H](O)[C@@H]1O | 4.82% | –
29 | CCCCCCCCCCC1CO1 (stereo not drawn) | -1.72% | –
30 | N[C@@H](CS)C(=O)O | -1.11% [at 95 µM] | –
31 | C=C(C)C(=O)NCCC[N+](C)(C)C | -3.21% | –

Target: Peroxisome proliferator-activated receptor gamma (Homo sapiens) (UniProt P37231)
Assay: qHTS assay to identify small molecule agonists of the peroxisome proliferator-activated receptor gamma (PPARg) signaling pathway (AID 743094; active means well fitted activation curve with a large enough effect in the signal ratio in the repeat runs, not every such curve was filed as active; the % refers to the signal ratio)
Conditions: HEK293H PPARg-UAS-bla, beta-lactamase FRET ratio, 17 h; series mostly up to 57 µM; activation: at the top concentration
Summary of the method: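 Reporter activation was scored by fluorescence of cleaved LiveBLAzer B/G substrate (1 h, room temperature) in PPARg-bla HEK293H cells previously treated 17 h at 37C with DMSO-dissolved compounds.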

Peroxisome proliferator-activated receptor gamma (Homo sapiens), sequence (P37231 whole entry, looked up): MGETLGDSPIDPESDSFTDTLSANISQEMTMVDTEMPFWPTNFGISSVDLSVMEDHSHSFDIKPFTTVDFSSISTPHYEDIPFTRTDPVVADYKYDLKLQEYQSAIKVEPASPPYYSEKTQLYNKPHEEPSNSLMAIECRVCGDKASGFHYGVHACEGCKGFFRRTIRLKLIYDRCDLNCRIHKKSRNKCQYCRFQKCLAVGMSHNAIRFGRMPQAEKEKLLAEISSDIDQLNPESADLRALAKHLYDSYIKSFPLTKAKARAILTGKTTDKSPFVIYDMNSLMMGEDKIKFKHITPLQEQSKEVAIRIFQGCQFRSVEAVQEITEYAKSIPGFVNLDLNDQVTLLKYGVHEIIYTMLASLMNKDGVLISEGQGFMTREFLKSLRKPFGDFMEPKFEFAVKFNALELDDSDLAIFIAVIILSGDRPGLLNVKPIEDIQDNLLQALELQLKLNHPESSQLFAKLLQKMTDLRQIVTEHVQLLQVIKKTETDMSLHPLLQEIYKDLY

Row | Structure (SMILES) | activation
32 | CC1=CC(C)C(C=O)C(C)C1 (stereo not drawn) | -1.17%
33 | Cc1cc(C)c(NC(=O)CN(CC(=O)O)CC(=O)O)c(C)c1Br | -2.22%
34 | C#CC(O)C(CC)CCCC (stereo not drawn) | 1.76%
35 | C=C(C)C(=O)OCCCCCCCCCCCCCCCCCC | -4.2% [at 26.2 µM]
36 | C=CCOc1nc(OCC=C)nc(OCC=C)n1 | -0.501%
37 | CCCCCN(CCCCC)C(=O)C(CCC(=O)O)NC(=O)c1ccc(Cl)c(Cl)c1 (stereo not drawn) | -0.899%
38 | OCCCCCCO | 0.332% [at 78.9 µM]
39 | NS(=O)(=O)c1cc2c(cc1C(F)(F)F)NC(Cc1ccccc1)NS2(=O)=O (stereo not drawn) | -4.78% [at 26.2 µM]
40 | CCO[Si](CCCN=C=O)(OCC)OCC | -6.25%
41 | CC(C=O)Cc1ccc(C(C)C)cc1 (stereo not drawn) | 6.08%
42 | CC1=CC(=O)CCC1 | -5.31%
43 | O=C(O)/C=C/c1ccc(/C=C/C(=O)O)cc1 | -5.22%
44 | OC[C@H]1O[C@@H]2O[C@H]3[C@H](O)[C@@H](O)[C@@H](O[C@H]4[C@H](O)[C@@H](O)[C@@H](O[C@H]5[C@H](O)[C@@H](O)[C@@H](O[C@H]6[C@H](O)[C@@H](O)[C@@H](O[C@H]7[C@H](O)[C@@H](O)[C@@H](O[C@H]8[C@H](O)[C@@H](O)[C@@H](O[C@H]9[C@H](O)[C@@H](O)[C@@H](O[C@H]1[C@H](O)[C@H]2O)O[C@@H]9CO)O[C@@H]8CO)O[C@@H]7CO)O[C@@H]6CO)O[C@@H]5CO)O[C@@H]4CO)O[C@@H]3CO | 0% [at 26.2 µM]
45 | OCc1ccccn1 | -2.14%
46 | NC(=O)CCCCC1CCSS1 (stereo not drawn) | 1.82%
47 | CSc1ccc(C=O)cc1 | 4.23%

Row | Structure (SMILES) | activation
48 | CCCc1ccccc1O | 2.85%
49 | CCCC(=O)O[C@]1(C(=O)CCl)[C@@H](C)C[C@H]2[C@@H]3CCC4=CC(=O)C=C[C@]4(C)[C@@]3(F)C(=O)C[C@@]21C | -5.45%
50 | CCOC(=O)Cn1c(=O)sc2cccc(Cl)c21 | 4.44%
51 | COC(=O)CCCC(=O)O | 0.261%
52 | FC(F)(F)C(F)(F)C(F)(F)C(F)(F)C(F)(F)C(F)(F)C(F)(F)C(F)(F)C(F)(F)C(F)(F)F | -0.797% [at 7.08 µM]
53 | COc1cc(CCC(C)=O)ccc1O | 3.87%
54 | CCn1cc(C(=O)O)c(=O)c2cc(F)c(N3CCN(C)CC3)cc21 | 7.76%
55 | O=S(=O)(O)c1ccccc1O | -0.289%
56 | C#CC(O)CCCCC (stereo not drawn) | 3.97% [at 78.9 µM]
57 | Cc1c(C)n(CCN(C)C)c2ccc(C(=O)OCCN(C)C)cc12 | -0.395%
58 | C=CC(=O)N1CCOCC1 | 7.91%
59 | OCC(O)[C@@H](O)[C@H](O)[C@H](O)CO[C@H]1O[C@H](CO)[C@@H](O)[C@H](O)[C@H]1O (stereo partly drawn) | -8.86%
60 | CC(CCO)CCCC(C)(C)O (stereo not drawn) | 0.429%
61 | C[C@H]1O[C@@H](n2cc(F)c(=O)[nH]c2=O)[C@H](O)[C@@H]1O | 0.227%
62 | N[C@@H](CS)C(=O)O | 1.48% [at 78.9 µM]
63 | C=C(C)C(=O)NCCC[N+](C)(C)C | 0.469%
